DT40 TDP1 no CPT: qHTS for Inhibitors of human tyrosyl-DNA phosphodiesterase 1 (TDP1): qHTS in cells in absence of CPT. DT40 Tdp1-/- hTDP1 cells, no CPT, ATP luminescence, 48 h. Potency, µM (doses to about 46.2 µM), inactives show at the top dose activity change, negative = growth inhibition, usual class: inhibitors. 15% of 420,000 active. AID 686978, 2013; further: potency means the concentration at half of the fitted maximal effect; nearly all actives have a fitted effect of over 55% in size
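Chicken DT40 Tdp1-/- cells stably complemented with human TDP1 were seeded at 400 cells/well with DMSO in place of 20 nM camptothecin. After compound pinning, cells grew at least 48 hr at 37 °C; viability read by CellTiter-Glo luminescence.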
HT1080 IDH1KD tx: qHTS for induction of synthetic lethality in tumor cells producing 2HG: qHTS for the HT-1080-IDH1KD cell line; HT-1080 IDH1 knockdown viability, ATP luminescence, 48 h; Potency, µM (highest dose often 46.1 µM), for the others: at the top dose activity, negative = toxicity, usual class: cytotoxic; 2% of 360,000 active; AID 686971, 2013;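 further: potency means the concentration at half of the fitted maximal effect; 0% = DMSO wells and -100% = cell-free medium wells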
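Viability of IDH1-knockdown HT-1080 fibrosarcoma cells was assessed by CellTiter-Glo after 48 h at 37 °C with titrated compound; concentration-effect curves were classified by fit quality and response size.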
TDP1 cell CPT: qHTS for Inhibitors of human tyrosyl-DNA phosphodiesterase 1 (TDP1): qHTS in cells in presence of CPT; Potency, µM (highest dose often 46.2 µM), for inactives: at the highest dose activity change, negative = growth inhibition, usual class: inhibitors; chicken DT40 Tdp1-/-;hTDP1 cells + 20 nM CPT, ATP luminescence, 48 h; 12% of 420,000 active; further: potency means the concentration at half of the fitted maximal effect; nearly all actives have a fitted effect of over 55% in size
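Chicken DT40 Tdp1-/- cells complemented with human TDP1, 400 cells/well, exposed to compounds plus 20 nM camptothecin for at least 48 h at 37 C; viability read as ATP content by CellTiter-Glo luminescence.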
IL-1B inflam inh: qHTS for Inhibitors of Inflammasome Signaling: IL-1-beta AlphaLISA Primary Screen | THP-1 LPS/ATP IL-1B secretion, AlphaLISA, 16 h; active compounds read low | activity change, % at 57.5 µM | 4.7% of 360,000 active | AID 743279, 2014; in the data active means activity change below about -50%; inconclusive means mostly about -30% to -49%
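Secreted IL-1B measured by AlphaLISA bead assay after 16 h compound exposure of THP-1 cells; compounds (final up to 57.5 uM) added 1 h before LPS (250 ng/mL) and ATP (1.25 mM) stimulation; lower signal means less secretion.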
HT1080NT lethal: qHTS for induction of synthetic lethality in tumor cells producing 2HG: qHTS for the HT-1080-NT fibrosarcoma cell line; Potency, µM (highest dose often 46.1 µM), without a hit: top-dose activity, negative = less viability, most hits filed as cytotoxic; HT-1080-NT fibrosarcoma viability, CellTiter-Glo ATP luminescence, 48 h; 1.6% of 360,000 active; AID 686970, 2013;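 further: NT is the 2HG producing partner of a matched IDH1 knockdown line; potency means the concentration at half of the fitted maximal effect; 0% = DMSO-treated cells and -100% = media-only wells without cells; nearly all actives have a fitted effect of over 55% in size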
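HT-1080-NT; 750 cells/well; 5% FBS RPMI; 48 h compound, 37 degrees C; CellTiter-Glo luminescence; curve fitting and curve-class assignment.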
An asterisk follows results filed as active; ? = inconclusive; nt = not tested or not shown; ! = not confirmed by another sample; [ ] = another dose, or the depositor's remark. Hits are enriched below; roughly 19% of the tested compounds scored in any of these assays. Unless noted, the call rests on the fitted dose curve; in most records, active means well fitted curve in the direction sought with a large enough effect; inconclusive means small, poorly fitted or top-dose-only effect, or another doubt; inactive means no such curve, though single readings can be large; an effect the other way counts as inactive or inconclusive. Unless noted, on the % scale 0 is the no-effect control and ±100 the full control effect.

SMILES	DT40 TDP1 no CPT	HT1080 IDH1KD tx	TDP1 cell CPT	IL-1B inflam inh	HT1080NT lethal
Cn1c(O)c(/C=C2\C=c3ccccc3=NC2=O)c(=O)n(C)c1=O	18%	8%	?	39	3%
Cc1ccc(C(=O)SC2=NCCS2)cc1	-21%	?	-24%	25	-28%
COc1cccc(C(=O)NCc2nc(-c3cccc(NC(=O)c4ccoc4C)c3)oc2C)c1OC	6.5µM*	nt	?	nt	nt
COc1ccc(CCNC(=O)c2c(N)n(CCN3CCOCC3)c3nc4ccccc4nc23)cc1OC	13µM*	?	15µM*	?	?
CC(=O)NCC(N)C(=O)c1ccc(C)cc1 (centres undefined)	16µM*	-2%	?	nt	-2%
COc1ccc(N2C(=O)CC(N3CCC(n4c(=O)[nH]c5ccccc54)CC3)C2=O)cc1 (centres undefined)	?	-5%	?	31	7%
CCC1(O)CCC2C3CCC4=CC(=O)CCC4C3CCC21CC (centres undefined)	21µM*	1%	23µM*	16	3%
S=C1NC2(CCCCC2)NC12CCCCC2	-10%	-2%	-11%	17	5%
CC1CC[C@@]2(OC1)O[C@@H]1[C@@H](O)[C@H]3C4CC[C@H]5C[C@@H](O[C@@H]6O[C@H](CO)[C@H](O[C@@H]7O[C@H](CO)[C@@H](O)[C@H](O[C@@H]8OC[C@@H](O)[C@H](O)[C@H]8O)[C@H]7O[C@@H]7O[C@H](CO)[C@@H](O)[C@H](O[C@@H]8O[C@H](CO)[C@@H](O)[C@H](O)[C@H]8O)[C@H]7O)[C@H](O)[C@H]6O)[C@H](O)C[C@]5(C)C4CC[C@]3(C)[C@H]1[C@@H]2C (some centres undefined)	6.7µM*	nt	5.3µM*	nt	nt
O=C1c2ccccc2-n2nnc(-c3ccccc3)c2C2c3ccccc3CCN12 (centres undefined)	7.3µM*	0%	16µM*	52	14%
CC1(C)C(O)CC(O)[C@]2(C)C1CC(O)[C@]1(C)C2CC[C@@]2(C)C(c3ccoc3)CC3OC312 (some centres undefined)	-13%	nt	-8%	nt	nt
CC(C)n1c(O)c(C=NCc2ccccc2)c(=O)[nH]c1=S	5%	-2%	0%	-4	-3%
O=C1NC(=O)C(CCc2ccncc2)(CCc2ccncc2)C(=O)N1Cc1ccccc1	?	-13%	-20%	16	0%
O=C1CCCC2[C@@H]3CCCN4CCC[C@@H](CN12)C34 (some centres undefined)	3%	nt	-3%	nt	nt
O=C1/C(=C\c2ccccc2)C[C@@]2(O)[C@H]3Cc4ccc(O)c5c4[C@@]2(CCN3CC2CC2)[C@H]1O5	2.1µM*	nt	2.1µM*	nt	nt
COC(=O)Nc1ccc(N=C(N)N[N+](=O)[O-])cc1	-18%	5%	-15%	-7	25%
CN1CCC(O)(c2ccccc2)C(C(=O)c2ccccc2)C1 (centres undefined)	18µM*	13%	9.2µM*	-21	9%
COC(=O)c1ccc(C(C(=O)NC2CCCCC2)N(CCN2CCOCC2)C(=O)Cc2cccs2)cc1 (centres undefined)	?	-1%	-12%	-6	1%
Cn1cccc1/C=C1\C(=O)NC(=O)N(CCC2=CCCCC2)C1=O	13µM*	-5%	16µM*	33	1%
C[C@]12CC[C@H](O)CC1C(=O)CC1C2CC[C@@]2(C)C1CC[C@@H]2O (some centres undefined)	-12%	25%	-15%	8	15%
COC(=O)Cn1cc(/C=C2\C(=O)NC(=O)N(c3ccc(OC)cc3)C2=O)c2ccccc21	2.3µM*	-4%	?	?	0%
COC(=O)[C@@]1(Sc2ccc(C)cc2)CC(=O)N(P(=O)(OC)OC)[C@@H]1c1ccccc1	?	-1%	?	-5	9%
COc1cccc(-c2nn(CCC#N)cc2C(=O)Nc2ccccc2Cl)c1	?	-17%	?	31	-14%
O=[N+]([O-])c1ccccc1-c1cc(-c2ccccc2)cc(-c2ccccc2)[n+]1Cc1ccccc1Cl	0.73µM*	10µM*	0.65µM*	0	7.3µM*
Cc1ccc(-c2nc3ccccc3c(=O)n2-n2cccc2)cc1	12µM*	2%	16µM*	-8	-3%
SMILES	DT40 TDP1 no CPT	HT1080 IDH1KD tx	TDP1 cell CPT	IL-1B inflam inh	HT1080NT lethal
Cc1ccc2c(c1)C1CN(C)CCC1N2C(=O)Nc1cccc(Cl)c1 (centres undefined)	23µM*	-15%	?	-53*	-21%[9.24 µM]
COC(=O)C1=C(c2ccc(OC(F)(F)F)cc2)C[C@@H]2CC[C@H]1N2C(=O)NCCc1ccccc1	?	-4%	2.9µM*	0	-2%
COc1ccc(C2CN(C)CC2C(=O)c2ccc(F)cc2)cc1Cl (centres undefined)	21µM*	-15%	-14%	-58*	-16%
CN(C)[C@@H]1C(=O)C(C(N)=O)=C(O)[C@@]2(O)C(=O)C3=C(O)c4c(O)ccc(Cl)c4[C@@](C)(O)[C@H]3C[C@@H]12	?	-8%	15µM*!	-4	-8%
Cc1nn(C(C)(C)C)c(C)c1/C=N/OC(=O)Nc1ccc(Cl)cc1	?	-4%	?	-94*	-19%
Cc1ccc(N/N=C/c2c(O)n(-c3ccccc3)c(=O)[nH]c2=O)cc1	?	2.9µM*	?	11	?
CCCCCCC[n+]1ccc(-c2cc[n+](CCCCCCC)cc2)cc1	0.65µM*	?	0.65µM*	-5	?
COC(=O)C1=C(c2ccc(-c3ccccc3)c(F)c2)C[C@@H]2CC[C@H]1N2C(=O)NCCCOC(C)C	13µM*	-8%	15µM*	-10	-6%
CCCc1[nH][nH]c(=O)c1C(c1ccccc1)C(C#N)C#N (centres undefined)	?	0%	?	-17	4%
COc1ccc(CN(CCc2c[nH]c3ccccc23)Cc2ccc(OC)cc2)cc1	15µM*	?	16µM*	-15	?
CCc1ccc([C@H]2[C@@H]3C(=O)C[C@@H]4C(=O)N(C5CCCCC5)C(=O)[C@@H]4[C@@H]3CN2S(=O)(=O)c2ccc(C)cc2)cc1	?	12%	?	?	7%
Cc1sc2ncnc(N3CCC(C(=O)Nc4ccc(C#N)c(Cl)c4)CC3)c2c1C	?	?	18µM*	12	?
COC(=O)C1=C(c2ccc3ccccc3c2)C[C@@H]2CC[C@H]1N2C(=O)NC1Cc2ccccc2C1	?	-15%	?	-7	-27%
Cc1c(NC(NC(=O)CF)C(Cl)(Cl)Cl)c(=O)n(-c2ccccc2)n1C (centres undefined)	-13%	16%	6%	0	18%
CC(C)C[C@H](NC(=O)[C@H](Cc1ccccc1)NC(=O)CNC(=O)[C@H](CO)NC(=O)[C@@H](N)Cc1ccc(O)cc1)C(=O)N[C@H](C(=O)O)[C@H](C)O	2%[4.12 µM]	nt	-2%[4.12 µM]	nt	nt
CCC(=NCCc1c[nH]c2ccccc12)c1c(O)n(C)c(=O)n(C)c1=O	6.3µM*	?	4µM*	?	?

Screening data from PubChem BioAssay.
